Laboratory results published in PubChem BioAssay AID651768 (National Center for Advancing Translational Sciences (NCATS), 2012).
About 1,700 (0.47%) of roughly 360,000 compounds were called active. Another 2% or so got no clear call; they are omitted. Calls follow the shape of the dose curve; as a rule, active = well fitted inhibition curve with a large enough effect; inconclusive = small, poorly fitted or top-dose-only effect; inactive = no such curve, though single readings can be large or run the other way. The full list was thinned out, with actives kept by preference.

Molecular target: Bifunctional 3'-5' exonuclease/ATP-dependent helicase WRN (Homo sapiens) (UniProt Q14191)
Assay: qHTS for Inhibitors of WRN Helicase; also: nearly all actives have a fitted effect of over 55% in size
Conditions: WRN helicase unwinding, fluorescent forked duplex, kinetic; series mostly up to 114 µM; activity change, negative = inhibition: at the top concentration
Method in brief: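 Fluorescence dequenching readout, ex 525 nm/em 598 nm, kinetic mode: forked duplex DNA (100 nM final) with adjacent fluorophore and quencher unwound by WRN (20 nM final) with 2 mM ATP. Compound preincubation 15 min, room temperature.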
% is scaled to controls: 0 for no effect and ±100 for the full control effect; potency is read from the fitted curve at half-maximal effect.

Sequence of Bifunctional 3'-5' exonuclease/ATP-dependent helicase WRN (Homo sapiens) (Q14191 whole entry, looked up): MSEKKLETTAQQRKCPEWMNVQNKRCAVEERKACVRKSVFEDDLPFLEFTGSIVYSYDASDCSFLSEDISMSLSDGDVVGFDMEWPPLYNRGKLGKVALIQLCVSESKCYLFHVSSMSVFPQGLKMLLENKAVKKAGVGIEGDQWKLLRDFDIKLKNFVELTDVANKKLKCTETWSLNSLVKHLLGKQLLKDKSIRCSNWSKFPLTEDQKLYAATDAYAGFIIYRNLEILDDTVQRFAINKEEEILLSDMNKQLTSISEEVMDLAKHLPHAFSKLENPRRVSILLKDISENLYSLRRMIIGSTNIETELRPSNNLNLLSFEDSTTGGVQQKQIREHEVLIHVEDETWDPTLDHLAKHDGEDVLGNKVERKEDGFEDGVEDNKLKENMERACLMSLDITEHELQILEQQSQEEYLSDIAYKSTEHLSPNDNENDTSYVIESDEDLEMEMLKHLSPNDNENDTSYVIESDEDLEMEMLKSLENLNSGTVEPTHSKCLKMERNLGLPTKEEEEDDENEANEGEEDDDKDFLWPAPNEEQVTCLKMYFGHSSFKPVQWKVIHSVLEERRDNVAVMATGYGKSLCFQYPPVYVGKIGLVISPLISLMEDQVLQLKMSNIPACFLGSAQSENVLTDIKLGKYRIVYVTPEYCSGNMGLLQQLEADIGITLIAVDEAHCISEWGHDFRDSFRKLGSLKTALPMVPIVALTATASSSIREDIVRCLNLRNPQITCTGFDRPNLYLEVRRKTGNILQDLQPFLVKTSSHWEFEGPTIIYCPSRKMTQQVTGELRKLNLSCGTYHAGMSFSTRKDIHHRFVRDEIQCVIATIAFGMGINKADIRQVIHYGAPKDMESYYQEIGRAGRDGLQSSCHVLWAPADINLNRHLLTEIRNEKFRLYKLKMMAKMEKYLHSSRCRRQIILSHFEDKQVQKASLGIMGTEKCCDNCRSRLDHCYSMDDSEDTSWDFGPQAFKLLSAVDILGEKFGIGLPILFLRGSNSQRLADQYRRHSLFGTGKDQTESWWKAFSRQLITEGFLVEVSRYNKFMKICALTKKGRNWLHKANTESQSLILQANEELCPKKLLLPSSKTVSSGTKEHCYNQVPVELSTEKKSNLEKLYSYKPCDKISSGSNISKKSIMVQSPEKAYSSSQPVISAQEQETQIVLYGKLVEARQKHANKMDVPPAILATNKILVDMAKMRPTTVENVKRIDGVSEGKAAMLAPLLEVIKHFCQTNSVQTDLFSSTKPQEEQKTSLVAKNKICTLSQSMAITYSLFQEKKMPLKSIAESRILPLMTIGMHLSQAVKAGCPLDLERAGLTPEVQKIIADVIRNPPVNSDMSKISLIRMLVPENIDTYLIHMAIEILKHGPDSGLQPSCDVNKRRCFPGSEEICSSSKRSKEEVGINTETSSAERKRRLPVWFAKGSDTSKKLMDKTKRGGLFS

SMILES	activity change, negative = inhibition	Potency
O=C(c1cccnc1)N(Cc1ccccc1)C(=O)c1cccnc1	2.38% (inactive)	–
CCC1(c2ccccc2)NC(=O)N(CC(=O)c2ccc3c(c2)OCO3)C1=O (stereo unspecified)	-8.83% (inactive)	–
CC(C)C[C@H]1CNC(=S)N1C[C@H]1CCCN1C[C@H](Cc1ccc(O)cc1)N1C[C@H](Cc2ccc(O)cc2)N(CC2CCCCC2)C1=S	-7.7% (inactive)	–
COC(=O)CN1C(=O)N/C(=C/c2ccc(OC)c(C)c2OC)C1=O	-4.64% (inactive)	–
Cc1ccccc1NC(=O)CN1C(=O)N/C(=C\c2cccn2-c2cccc(C(=O)O)c2)C1=O	–	10.6 µM (active)
Cc1cc(C)c2c(=O)[nH]c(SCC(=O)Nc3ccc(Br)cc3)nc2n1	-11.3% (inactive)	–
COc1ccccc1NS(=O)(=O)c1ccc(C(=O)N2CCN(c3ccccc3O)CC2)cc1	1.94% (inactive)	–
CC1CCCC(NC(=O)c2cc(-c3ccncc3)nc3ccccc23)C1C (stereo unspecified)	1.59% (inactive)	–
Cc1ccc2nc(-c3ccncc3)cc(C(=O)Nc3ccc(OC(F)F)cc3)c2c1	–	44.7 µM (active)
O=C1C2C3C=CC(C4CC34)C2C(=O)N1/N=C/c1ccc(-c2ccccc2[N+](=O)[O-])o1 (stereo unspecified)	-4.13% (inactive)	–
CN(Cc1c(F)cccc1Cl)S(=O)(=O)c1cccs1	-5.6% (inactive)	–
Cc1cc(Cl)ccc1C(=O)C1CCCN(C(=O)c2nonc2C)C1 (stereo unspecified)	-10.6% (inactive)	–
Cc1ccc(C(=O)NNC(=O)OC(C)(C)C)c(Cl)c1	-1.09% (inactive)	–
CN(C(=O)COC(=O)Cc1ccccc1[N+](=O)[O-])C1CCS(=O)(=O)C1 (stereo unspecified)	-0.143% (inactive)	–
Cc1cccc(C)c1Nc1nnc(SCC(=O)NCCCN2CCCC2=O)s1	-7.98% (inactive)	–
COc1ccc(OC)c(/C=N/NC(=O)c2ccc[n+](CC(=O)c3ccccc3)c2)c1	-1.88% (inactive)	–
Cc1c(CCC(=O)O)c(=O)oc2c(C)c(OCc3ccccc3Cl)ccc12	-22.9% [at 11.6 µM] (inactive)	–
CCCCCCc1cc2cc(-c3nnc(-c4ccccc4)o3)c(=O)oc2cc1O	–	56.2 µM (active)
O=C(NC1CCCCC1)C(c1cc2ccccc2o1)n1c(=O)c(-c2ccco2)nc2ccccc21 (stereo unspecified)	-13.1% (inactive)	–
Cc1nc2ccc(S(=O)(=O)NCC(=O)O)cc2s1	2.69% (inactive)	–
CCOC(=O)N1CCC(NC(=O)CN2C(=O)COc3ccc(C(C)(C)C)cc32)CC1	3.66% (inactive)	–
CCN1CCC(O)(/C=C/c2ccc(C)cc2)C(C(=O)/C=C/c2ccc(C)cc2)C1 (stereo unspecified)	–	14.1 µM (active)
COc1ccc(NC(=O)C(c2ccncc2)n2c(=O)c(-c3cc4ccccc4[nH]3)nc3ccccc32)cc1 (stereo unspecified)	-9.68% (inactive)	–

SMILES	activity change, negative = inhibition	Potency
O=C(c1cc(C2CCCCN2S(=O)(=O)c2ccccc2)on1)N1CCOCC1 (stereo unspecified)	-1.79% (inactive)	–
O=C(Nc1ccccc1Cl)c1ccccc1S(=O)(=O)c1ccccc1[N+](=O)[O-]	-2.06% (inactive)	–
c1ccc(-n2cccc2)c(N2CCCCC2)c1	5.84% (inactive)	–
COC(=O)[C@@]1(Cc2ccc(F)cc2)[C@H]2c3cc(C(=O)N4CCCC4)n(C[C@H](O)CO)c3C[C@H]2CN1C(=O)c1ccccc1	-0.35% (inactive)	–
CN(C)NC(=O)C(NC(=O)c1ccc(N)cc1)C12CC3CC(CC(C3)C1)C2 (stereo unspecified)	7.01% (inactive)	–
CCOC(=O)N1CCN(C(=O)COC(=O)c2cccc(S(C)(=O)=O)c2)CC1	-2.83% (inactive)	–
COC(=O)/C=C\C(=O)Nc1cccc([N+](=O)[O-])c1	–	28.2 µM (active)
Cc1cccc(C(=O)NNC(=O)CSc2nnc(C(C)C)n2C)c1	-22% (inactive)	–
O=C(O)C(c1ccccc1)N1C(=O)/C(=C\c2ccc(-c3cccc(Cl)c3)o2)SC1=S (stereo unspecified)	–	44.7 µM (active)
Cc1cc(=O)oc2cc(OC(C)C(=O)NCCc3ccc(S(N)(=O)=O)cc3)ccc12 (stereo unspecified)	6.34% (inactive)	–
CCCNC(=O)C1(C)CCCN(Cc2cccc(C(F)(F)F)c2)C1 (stereo unspecified)	1.01% (inactive)	–
CCN(CC)S(=O)(=O)c1cccc(-c2n[nH]c(=S)n2/N=C/c2ccc(C(=O)OC)cc2)c1	-28.1% [at 57.1 µM] (inactive)	–
C/C=C\C=C\C(=O)N1CC2(CC(c3cccc(NC(=O)/C(C)=C\C)c3)=NO2)C[C@H]1C(N)=O (stereo partly specified)	-13.3% [at 11.6 µM] (inactive)	–
C#CCN1C(=O)C(O)(CC(=O)c2cc(OC)ccc2OC)c2ccccc21 (stereo unspecified)	-7.71% (inactive)	–
O=C(CNS(=O)(=O)c1ccc(Br)s1)NCc1ccc2c(c1)OCO2	4.96% (inactive)	–
CCCC1(C(=O)OC)NC(c2ccco2)C2C(=O)N(C)C(=O)C21 (stereo unspecified)	7.98% (inactive)	–
CCOC(=O)c1cc(-c2ccc(F)cc2)n(CC(=O)NCc2ccccn2)c1C	1.61% (inactive)	–
CC(C(=O)NC1CCS(=O)(=O)C1)N1C(=O)/C(=C/c2ccc(Cl)cc2)SC1=S (stereo unspecified)	-8.03% (inactive)	–
COc1cccc2c1C(=O)c1c(O)c3c(c(O)c1C2=O)CC(O)(C(C)=NNC(=O)c1ccc(Cl)c(Cl)c1)CC3OC1CC(N)C(O)C(C)O1 (stereo unspecified)	–	31.6 µM (active)
Cc1ccnc(SC2CC(=O)N(c3ccccc3)C2=O)n1 (stereo unspecified)	-4.59% (inactive)	–
Cc1ccccc1N/C(SCc1ccc(Cl)cc1)=C(/C#N)C(N)=O	-14.6% (inactive)	–
O=C(NNc1c2ccccc2nc2ccccc12)c1cc2ccccc2cc1O	-16.5% [at 57.1 µM] (inactive)	–
CCc1ccc(CN(C)C(=O)CCc2nnc(-c3ccc(-c4ccccc4)cc3)o2)nc1	-8.97% (inactive)	–

SMILES	activity change, negative = inhibition	Potency
Cc1ccc(CCNC(=O)CN2C(=O)CSc3ccc(S(=O)(=O)N4CCOCC4)cc32)cc1	3.55% (inactive)	–
Cc1ccc(S(=O)(=O)N(c2cccc(C)c2)C2CCS(=O)(=O)C2)cc1 (stereo unspecified)	5.52% (inactive)	–
CCCCCNC(=O)C1C(=O)Nc2ccccc2C(=O)N1C(C)(C)C (stereo unspecified)	4.68% (inactive)	–
Nc1[nH]c(=S)nc2nc(-c3ccccc3)c(-c3ccccc3)nc12	-29.2% (inactive)	–
O=C1CC2(CCCCC2)Oc2ccc(OCC(=O)N3CCOCC3)cc21	-7.15% (inactive)	–
[O-][n+]1c2c(nn1-c1ccc(Cl)c(Cl)c1)-c1nonc1CC2	3.25% (inactive)	–
Nc1nc2ncccn2c1-c1ccccc1	-10.4% (inactive)	–
CCCCN1C(=O)/C(=C(/C#N)C(N)=O)c2ccccc21	23.5% (inactive)	–
COc1ccc(C)cc1NC(=O)CN(C)S(=O)(=O)c1ccc2c(c1)n(C)c(=O)c(=O)n2C	6.64% (inactive)	–
O=C(Nc1ccc(S(=O)(=O)N2CCOCC2)cc1)C1CCN(S(=O)(=O)c2ccc(Cl)cc2)CC1	-7.36% (inactive)	–
CC(C(=O)Nc1ccc(O)c(C(=O)O)c1)N1C(=O)/C(=C/c2cccs2)SC1=S (stereo unspecified)	-16.7% [at 11.6 µM] (inactive)	–
O=C(CN1C(=O)c2cccc3cccc(c23)C1=O)N1CCCCC1	7.87% (inactive)	–
COCCN(Cc1cc2cc3c(cc2nc1Cl)OCO3)C(=O)c1cccc(C)c1	6.25% (inactive)	–
O=C(Nc1ccccc1Cl)/C(Cl)=C(\Cl)S(=O)c1ccccc1 (stereo unspecified)	–	2.51 µM (active)
NC(=O)CSC1=Nc2ccccc2C2=NC(CCC(=O)NCc3ccc(F)cc3)C(=O)N12 (stereo unspecified)	-10% (inactive)	–
COC(=O)C1=C(C(=O)OC)[C@@H]2N(C)c3ccccc3[C@@]23C[C@@H](C(=O)OC)N(C(=O)c2ccco2)C3=N1	2.76% (inactive)	–
O=C(NCCc1ccco1)c1nn(Cc2ccccc2)c(=O)c2ccccc12	-18.2% (inactive)	–
COC(=O)C[C@H]1C=C[C@H](NC(=O)c2ccc(F)cc2)[C@@H](CO)O1	-3.28% (inactive)	–
COC(=O)CCCCC1=CCC2C(=O)C=C(O)C2C1 (stereo unspecified)	–	50.1 µM (active)
COc1ccc2[nH]c3c(C)c4cc[n+](C)cc4c(C)c3c2c1	–	22.4 µM (active)
COc1ccc(CCNC2=C(Cl)C(=O)N(Cc3ccccc3)C2=O)cc1OC	-14.6% (inactive)	–
O=C1NC[C@H](CCCCN2CCN(CCc3ccccc3)C(=O)C2=O)N(CC2CCCCC2)C1=O	3.05% (inactive)	–
COc1ccc(Br)c(Cn2c(C)c(C(=O)NCc3cccs3)sc2=O)c1	1.69% [at 57.1 µM] (inactive)	–

SMILES	activity change, negative = inhibition	Potency
CO/N=C/c1ccc(N2CCN(C(=O)c3cccc(Cl)c3)CC2)c([N+](=O)[O-])c1	-2.66% (inactive)	–
COC(=O)[C@@]12C[C@@H](CC(=O)NCc3cccc(C(F)(F)F)c3)C(=O)N(Cc3ccco3)C1=CCC(C)(C)C2	-8.06% (inactive)	–
COc1ccc([C@H]2CC(=O)C[C@@H](CCn3cc(CC4CCCC4)nn3)O2)cc1	1.6% (inactive)	–
Cc1cc(C)n(CC(O)COc2ccc(C(C)(C)C)cc2)n1 (stereo unspecified)	2.02% [at 11.6 µM] (inactive)	–
CC[C@]12c3[nH]c4ccc(OC)cc4c3CCN1C(=O)C(CC(=O)NCCN1CCOCC1)C[C@@H]2C(=O)N1CCN(C(=O)C2CC2)CC1 (stereo partly specified)	10.8% (inactive)	–
O=C1c2cccc3cccc(c23)C(=O)N1CCCCCc1n[nH]c(=S)o1	–	100 µM (active)
CCCCC(NS(=O)(=O)c1ccc(C)cc1)C(=O)Oc1ccc2c3c(c(=O)oc2c1)CCC3 (stereo unspecified)	3.21% (inactive)	–
CCc1c(-c2ccc(F)cc2)ncn1Cc1cccc(-c2ccccc2)c1	0.397% (inactive)	–
CCOCCC(=O)Nc1ccc2c(c1)c(=O)n(C)n2-c1ccc2ccccc2c1	-3.59% (inactive)	–
O=C(NCc1nnc(SCC(=O)N2CCCc3ccccc32)o1)c1ccccc1F	-16.5% (inactive)	–
O=C1CSC(=S)N1/N=C/c1ccc(O)c([N+](=O)[O-])c1	–	79.4 µM (active)
CC(=O)c1ccc(NC(=O)C(C)N(C)CC(=O)Nc2ccccc2Cl)cc1 (stereo unspecified)	-0.858% (inactive)	–
CC12CCC(C(=O)N(CCC#N)CCC#N)(CC1=O)C2(C)C (stereo unspecified)	-12% (inactive)	–
C[C@H]1CN([C@@H](C)CO)C(=O)c2cc(-c3ccccc3F)cnc2O[C@H]1CN(C)C(=O)C1CCOCC1	2.75% (inactive)	–
CN(CC1CCCO1)S(=O)(=O)c1ccc(C(=O)Nc2ccc([N+](=O)[O-])cc2)cc1 (stereo unspecified)	-34.3% (inactive)	–
CC(C)C[C@H]1CN([C@@H](Cc2ccccc2)CN2CCC[C@@H]2CN2C(=O)C(=O)NC[C@@H]2Cc2ccc(O)cc2)C(=O)C(=O)N1CCc1ccccc1	-7.43% (inactive)	–
O=C(Nc1ccccc1)c1nnsc1S(=O)(=O)c1ccc(Cl)cc1	–	44.7 µM (active)
O=C(CN1C(=O)c2cccc3cccc1c23)Nc1ccccc1	-0.0297% [at 11.6 µM] (inactive)	–
COc1cccc(/C=N/Nc2ccc(S(=O)(=O)Nc3ccccc3C(=O)O)cc2[N+](=O)[O-])c1O	–	39.8 µM (active)
C=C(C)C(=O)Nc1cccc(C2=NOC3(C2)C[C@H](C(N)=O)N(C(=O)C(c2ccccc2)c2ccccc2)C3)c1 (stereo partly specified)	–	50.1 µM (active)
CSc1nc(-c2ccco2)nn1C(=O)c1ccccc1Cl	1.96% (inactive)	–
C=CC(=O)Nc1ccc(Nc2ccnc(Nc3ccc(N4CCN(C)CC4)cc3)n2)cc1	–	50.1 µM (active)
